In PubChem BioAssay (NCATS) one finds outcome data, which are given here for 40 molecules.

Calls of active or inactive are those of the source. Calls follow the shape of the dose curve; as a rule, active = well fitted curve in the direction sought with a large enough effect; inconclusive = small, poorly fitted or top-dose-only effect, or another doubt; inactive = no such curve, though single readings can be large or run the other way.

The assay addresses alpha-glucosidase (Oryza sativa, rice) (UniProt Q653V4). The assay can be described thus: Counterscreen for Glucocerebrosidase Inhibitors: qHTS Assay for Rice alpha-Glucosidase at pH 5.0 (AID 997). As to conditions: rice alpha-glucosidase enzyme activity; series mostly up to 76.9 µM. An excerpt: NIH Chemical Genomics Center [NCGC]
NIH Molecular Libraries Screening Centers Network [MLSCN]
PI Name: Zheng, Wei [NIH]
Alpha-glucosidase is responsible for hydrolysis of terminal, non-reducing 1,4-linked alpha-D-glucose residues with release of alpha-D-glucose. It is a lysosomal hydrolase that is required for the degradation of a small percentage (1-3%) of cellular glycogen in human. Deficiency of this enzyme results in glycogen-storage disease type II (GSDII), also referred to as Pompe disease, an autosomal recessive disorder. Structurally normal glycogen is accumulated in lysosomes and cytoplasm in affected patients, primarily in muscle tissues. Excessive glycogen storage within lysosomes may interrupt normal functioning of other organelles and leads to cellular injury. In turn, this leads to enlargement and dysfunction of the entire organ involved (eg, cardiomyopathy and muscle weakness).
It has reported that the improper folding and trafficking of alpha-glucosidase resulted from the genetic mutations may account for a significant number of Prope patients. […] We optimized this alpha-glucosidase assay in 1536-well plate format for identifying the novel small molecule inhibitors with the structures other than the sugar analogs in order to develop the new pharmacological chaperones.
NCGC Assay Protocol Summary:
This is a fluorogenic enzyme assay with 4-methylumbelliferyl-alpha-D-pyranoside as the substrate and rice alpha-glucosidase as the enzyme preparation. Upon the hydrolysis of this fluorogenic substrate, the resulting product, 1. 4-methyllumbelliferone, can be excited at 365 nm and emits at 440 nm which can be detected by a standard fluorescence plate reader. Data were normalized to the controls for basal activity (without enzyme) and 100% activity (with enzyme). In the AC50 values were determined from concentration-response data modeled with the standard Hill equation.
Assay buffer: 50 mM citric acid, 0.005% Tween-20, pH 5.0. (pH 5.0 is an optimal condition for this enzyme assay)
1536-well assay protocol for the human alpha-glucosidase:
(1) Add 2 ul/well of enzyme (4 nM final)
(2) Add 23 nL compounds in DMSO solution. The final titration was 0.7 nM to 77 uM.
(3) Add 1 ul of substrate (400 uM final)
(4) Incubate at room temperature for 20 min.
(5) Add 2 ul stop solution (1M NaOH and 1M Glycine mixture, pH 10)
(6) Detect the assay plate in a ViewLux plate reader (PerkinElmer) with Ex=365 nm and Em=440nm.
Keywords: Alpha-glucosidase, Prope Disease, pharmacological chaperone, chaperone therapy, high throughput screening, alpha-glucosidase inhibitor, MLSMR, MLSCN, NIH Roadmap, qHTS and NCGC
For the molecule `CS(=O)(=O)Nc1ccc([N+](=O)[O-])cc1Oc1ccccc1`, the result was inactive.
As for `Cc1cc(C(C)(C)C)c(O)c(C)c1CC1=NCCN1`, the entry is “inactive”.
`CC(C)C(=O)Nc1ccc([N+](=O)[O-])c(C(F)(F)F)c1`: the call was inactive.
As for `Cc1ccccc1N1C(=O)c2cc(S(N)(=O)=O)c(Cl)cc2NC1C` (stereo not given), the entry is “inactive”; as for `CC[N+](CC)(CC)CCOc1cccc(OCC[N+](CC)(CC)CC)c1OCC[N+](CC)(CC)CC`, “inactive”.
As to `O=C1c2c(O)ccc(O)c2C(=O)c2c(NCCNCCO)ccc(NCCNCCO)c21`, the call was inactive.
In the case of `Cn1cnc2c1c(=O)[nH]c(=O)n2C`, the molecule was called inactive.
As for `Nc1nc2c(ncn2COC(CO)CO)c(=O)[nH]1`, the entry is “inactive”; as for `NC12CC3CC(CC(C3)C1)C2`, “inactive”; as for `Cn1ccc2cc3c(cc21)CCN3C(=O)Nc1cccnc1`, “inactive”.
As for `COc1ccc(C2CNC(=O)C2)cc1OC1CCCC1` (stereo not given), the entry is “inactive”; as for `CCOC(=O)Nc1ccc(NCc2ccc(F)cc2)nc1N`, “inactive”.
For `Clc1ccc2c(c1)C(N1CCNCC1)=Nc1ccccc1O2`, the molecule was called inactive.
As for `O=c1[nH]cc(F)c(=O)[nH]1`, the call was inactive.
As for `Nc1c2c(nc3ccccc13)CCCC2`, the entry is “inactive”; as for `COc1nc(C)nc(Cl)c1NC1=NCCN1`, “inactive”.
As for `CC(C)Cc1ccc(C(C)C(=O)O)cc1` (stereo not given), the entry is “inactive”; as for `CN1CCN(CCCN2c3ccccc3Sc3ccc(Cl)cc32)CC1`, “inactive”.
For `Cc1cc(C(C)(C)C)cc(C)c1CC1=NCCN1`, the call was inactive.
As for `COC(=O)Nc1nc2ccc(C(=O)c3cccs3)cc2[nH]1`, the entry is “inactive”; as for `NCCS(=O)(=O)O`, “inactive”; as for `CN(C)c1nc(N(C)C)nc(N(C)C)n1`, “inactive”.
In the case of `CN(C)C(=O)C(CCN1CCC(O)(c2ccc(Cl)cc2)CC1)(c1ccccc1)c1ccccc1`, the call was inactive.
As for `O=c1c(-c2ccc(O)cc2)coc2cc(O)cc(O)c12`, the entry is “inactive”.
With `CN1CCC(=C2c3ccccc3C=Cc3ccccc32)CC1`, the call was inactive.
As for `CNCCCC12CCC(c3ccccc31)c1ccccc12`, the entry is “inactive”; as for `O=C(c1ccc(F)cc1)C1CCN(CCn2c(=O)[nH]c3ccccc3c2=O)CC1`, “inactive”.
As for `CN(C)CCCN1c2ccccc2CCc2ccc(Cl)cc21`, the entry is “inactive”; as for `Cn1c(=O)c2[nH]cnc2n(C)c1=O`, “inactive”.
Consider `O=c1c(O)c(-c2ccc(O)c(O)c2)oc2cc(O)cc(O)c12`, for which the molecule was called inactive.
As for `NS(=O)(=O)c1cc2c(cc1Cl)NCNS2(=O)=O`, the entry is “inactive”; as for `CN1CCN(C2=Nc3cc(Cl)ccc3Nc3ccccc32)CC1`, “inactive”; as for `CCOC(=O)C(C)(C)Oc1ccc(Cl)cc1`, “inactive”.
Turning to `CCCCc1oc2ccccc2c1C(=O)c1cc(I)c(OCCN(CC)CC)c(I)c1`, the molecule was called inactive.
Regarding `CCC1(c2ccccc2)C(=O)NCNC1=O`, the call was inactive.
As for `CCOC(=O)c1ncn2c1CN(C)C(=O)c1cc(F)ccc1-2`, the entry is “inactive”; as for `Nc1nnc(-c2cccc(Cl)c2Cl)c(N)n1`, “inactive”.
As for `COc1ccc2c(c1)c(CC(=O)O)c(C)n2C(=O)c1ccc(Cl)cc1`, the entry is “inactive”.
On to `OCCN(CCO)c1nc(N2CCCCC2)c2nc(N(CCO)CCO)nc(N3CCCCC3)c2n1`, for which the call was inactive.
As for `Fc1ccc([C@@H]2CCNC[C@H]2COc2ccc3c(c2)OCO3)cc1`, the call was inactive.
